Source: PubChem
The full list was thinned out, with hits kept by preference.
Pf apPOL inh: Pf-apPOL DNA polymerase inhibition; Recombinant Pf-apPOL, molecular beacon fluorescence, 1.5 h; inhibition, % at 10 µM; 210,000 tested, 0.25% active; AID 1794808
mHTT-CaM PPI inh: inhibitors of human mutant huntingtin-calmodulin interaction; 190,000 tested, 3.6% active; AlphaScreen His-mHTT/GST-CaM binding, luminescence; P42858; inhibition, % at 15 µM
A number is an active result; - = inactive; . = not tested or not shown. Rule as the data show it: active = inhibition above about 50%; inactive = the rest.

SMILES	Pf apPOL inh	mHTT-CaM PPI inh
Cc1ccccc1C(=O)NC1CC(O)C(CO)C1 (stereo not drawn)	-	-
Cn1c(C(=O)NCCCN2CCCCC2)cc2c1CCN(Cc1cccc(F)c1)C2	-	83.2
Cc1cc(C)cc(N2CCC(C(=O)NC3CC3)C2=O)c1 (stereo not drawn)	-	-
COc1cccc(C(=O)O[C@H]2[C@H](C)NS(=O)(=O)[C@H]3C[C@@H]4C=C[C@]23O4)c1	-	-
OCc1cc(-c2cccs2)on1	-	.
CCN1CCN(CCC(=O)Nc2cc(OC)ccc2OC)CC1	-	-
O=C1C(Nc2cccc(C(F)(F)F)c2)=C(N2CCOCC2)C(=O)c2ccccc21	-	66
Cc1ccc(Cn2c(=O)cc(C(=O)N3CCC4(CC3)OCCO4)c3ccccc32)cc1	-	59.0
O=C(CC(c1ccccc1)c1ccccc1)Oc1coc(CSc2ncccn2)cc1=O	-	99
O=C1OC(c2ccc3c(c2)OCO3)=N/C1=C\c1ccc(Cl)cc1Cl	-	-
Cc1c(N=Cc2cc(Cl)cc(Br)c2O)c(=O)n(-c2ccccc2)n1C	-	-
CCCNC(=O)CCC1CCCN(c2cc(NCC)ncn2)C1 (stereo not drawn)	-	-
COc1ccc(NC(=O)N2CC3CCCN3c3ccccc32)cc1 (stereo not drawn)	-	62
COc1ccc(S(=O)(=O)N=C2C=C(C(C)C)C(=O)C=C2C)cc1	-	-
COc1ccc(-c2nc(C#N)c(N3CCOCC3)o2)cc1	-	-
Cc1ccc(NCN2C(=O)S/C(=C\c3cccc(F)c3)C2=O)cc1	-	-
O=C(Nc1ccc(F)cc1)C1(S(=O)(=O)c2ccc(Cl)cc2)CC1	-	-
COc1cccc(-c2noc(C3CCCN3C(=O)NC3CCCC3)n2)c1 (stereo not drawn)	-	-
Cc1cc(NC(=O)C2CCCN(c3nnc4cccc(C)n34)C2)ccc1F (stereo not drawn)	-	-
O=C(O)C1CSC(c2ccc(Cl)c(Cl)c2)N1 (stereo not drawn)	-	-
O=c1oc2ccccc2c(NCCOc2ccccc2)c1[N+](=O)[O-]	-	-
O=C(C1=C2CCCN2c2ccccc2S1(=O)=O)N1CCN(c2ccccc2)CC1	-	-
Cc1cc(N)c(-n2cc3c(c2-c2ccccc2)c(=O)n(C)c(=O)n3C)cc1C	82	-
Cn1ccnc1SCc1ccccc1	-	-
O=C(Nc1nnc(C2CC(=O)N(c3ccccc3)C2)o1)c1ccccn1 (stereo not drawn)	-	100
SMILES	Pf apPOL inh	mHTT-CaM PPI inh
COc1ccc(OC)c(NS(=O)(=O)c2ccc3c(c2)CC(C)N3C(C)=O)c1 (stereo not drawn)	-	-
O=[N+]([O-])c1ccc(NCCNS(=O)(=O)Cc2ccccc2)cc1	-	-
c1cncc(CNc2ccc(-c3nc4ccccc4s3)cc2)c1	-	-
COc1ccc(OC)c(NC(=O)C2CCc3sc(C(=O)N4CCCCC4)cc3C2)c1 (stereo not drawn)	-	-
COc1cc(OC)c(NC(=O)CNC(=O)Cn2c(C)cc3ccccc3c2=O)cc1Cl	-	-
C#Cc1ccc(NC(=O)c2cc(C(F)(F)F)cc(C(F)(F)F)c2)cc1	-	.
Cc1ccccc1-n1nc2c(c1NC(=O)c1ccc([N+](=O)[O-])cc1)CSC2	-	84.0
O=C(NCc1ccc(F)c(Cl)c1)C1CCN(c2cncnc2N2CCCC2)CC1	-	90
O=C1C(=O)N(CN2CCCCCC2)c2ccccc21	-	77
Cc1ccc(-c2ccc(CN3C(C)C(=O)N(Cc4cn(CC5CCCCC5)nn4)CCS3(=O)=O)cc2)cc1 (stereo not drawn)	-	-
Cc1cc(NS(=O)(=O)c2ccc(NC(=O)C3C(C=C(Cl)Cl)C3(C)C)cc2)nc(C)n1 (stereo not drawn)	-	62
Cc1ccc(C(O)=C2C(=O)C(=O)N(CCCN3CCOCC3)C2c2ccco2)cc1 (stereo not drawn)	-	-
Cc1ccc(S(=O)(=O)N2CCc3ccccc32)cc1[N+](=O)[O-]	-	-
Cc1ccc(O)c(NC(=O)c2cnn3c2NC(c2cccs2)CC3C(F)(F)F)c1 (stereo not drawn)	-	-
CC(=O)Nc1ccc(NC(=O)c2ccc(Cl)cc2Cl)cc1	-	-
CCC(=O)N1CCN(S(=O)(=O)c2ccc(C)cc2)C1c1ccccc1 (stereo not drawn)	-	-
CC1(C)Cc2ccccc2-c2nnc(-c3cccnc3)n21	-	-
Cc1ccccc1NC(=O)CN1CCC(c2nc(-c3ccncc3)no2)CC1	-	-
CC(C)CC(=O)N1CCC(COc2ccc(C(=O)N3CCCCC3)cc2)CC1	-	-
Cc1ccc(S(=O)(=O)c2nc(-c3ccccc3Br)oc2N(C)C)cc1	-	-
N#CC1=C(S)NC2=C(C(=O)CCC2)C1Cc1ccccc1 (stereo not drawn)	-	59.0
O=C(Nc1nc2c(s1)CCC2)C1CCCN1S(=O)(=O)c1ccc(F)cc1 (stereo not drawn)	-	-
CC(C)(C)c1ccc(OCC(O)CN)cc1 (stereo not drawn)	-	-
COc1ccccc1NC(=O)c1nn(C)cc1Br	61.2	-
COc1ccccc1N(C)c1cc2c(c3c1ccn3C)C1CCC2O1 (stereo not drawn)	-	67.2
SMILES	Pf apPOL inh	mHTT-CaM PPI inh
Cn1c(N2CCC(C(=O)Nc3ccccc3)CC2)cc(=O)n(C)c1=O	-	-
N#C/C(=C\Nc1ccccc1F)c1nc(-c2cc3cc([N+](=O)[O-])ccc3oc2=O)cs1	-	-
Cc1cc(O)c2c(c1)OC(=Cc1ccc(F)cc1)C2=O	-	-
O=C(Nc1ncn[nH]1)c1ccc2nc(-c3ccco3)c(-c3ccco3)nc2c1	-	-
CCCN1C/C(=C\c2cccc(OC)c2OC)C(=O)/C(=C/c2cccc(OC)c2OC)C1	-	50.0
Cc1nc(-c2cn(C)c3ncccc23)sc1C(=O)N1CCN(c2ccccc2)CC1	-	55
CCc1ccc(NC(=O)C2CC(c3cc(OC)c(OC)c(OC)c3)=NO2)cc1 (stereo not drawn)	-	-
COc1cc(OC)c(OC)cc1CNc1ccc([N+](=O)[O-])cc1C	-	-
O=C(NCCc1cccs1)c1cccc(N2CCNC(c3ccccc3)C2)n1 (stereo not drawn)	-	87
COc1ccc(-c2nc3cccnc3n2C2CCN(C(=O)NC3CCCC3)C2)cc1 (stereo not drawn)	-	-
CC(=O)Nc1ccc(NC(=O)c2cn(C)c3ncccc23)cc1	-	-
Cc1nc(N)sc1-c1csc(Nc2cccc(O)c2)n1	-	51.4
Fc1ccccc1-c1nc(NCc2ccco2)c2ccccc2n1	-	-
O=C(NCc1ccccc1)O[C@@H]1C[C@H]2C[C@@H]1[C@H]1CCCCN1C2	-	-
Cc1ccc(-c2cc(O)cc3sc(=O)oc23)cc1	-	75
COc1ccc(C=C2Oc3c(ccc4c3CN(Cc3ccco3)CO4)C2=O)cc1OC	-	58.0
Cc1cc(C)cc(N2C(=O)CSC23C(=O)Nc2ccc(Br)cc23)c1 (stereo not drawn)	-	56
CC(C)(C)C1CCC2(CC1)NC(=O)N(CC(=O)Nc1ccc3c(c1)OCO3)C2=O (stereo not drawn)	-	-
CC(=O)N(C1=C(N2CCOCC2)C(=O)c2ccccc2C1=O)c1ccc(C(=O)O)cc1	-	-
COc1ccc(N2CCN(CC(O)COCC34CC5CC(CC(C5)C3)C4)CC2)cc1 (stereo not drawn)	-	70
CCOc1nc(N=C(N)N)nc2c(C)cccc12	-	65
CC(=O)N1CCN(c2nc3c(s2)CC(C(=O)NCCCN2CCOCC2)CC3)CC1 (stereo not drawn)	-	-
Cc1ccc(N2C(=O)CC(n3nc(C)c(C)c3C)C2=O)cc1 (stereo not drawn)	-	-
